# PubChem BioAssay (NCI)
# About 83,000 compounds went through this panel and 20% of them were active in at least one assay; those are over-represented in the sample as a whole.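 Treatment: one concentration, 48 hours, 96-well format. Scoring: percent growth, with anything below 10 considered active.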 A number with no mark means an inactive call. Active and inactive are the calls of the source.
# Tested on: MCF7 breast
# Test: NCI-60 one-dose screen, 48 h (100 = growth as untreated, 0 = no growth, -100 = all killed)
# Settings: 10 µM unless noted
row,SMILES,growth
1,Cc1ccc2c(c1)c(Sc1ccc(C(=O)NO)cc1)c1n2CN(C)CC1,16.6%
2,O=C1NC(=S)S/C1=C\c1cccc([N+](=O)[O-])c1,87.8%
3,CCCN(CCC)c1ccc(/C=C/c2ccc3cc(OCC)ccc3n2)cc1,84.9%
4,Clc1ccc(C2=NN(c3ccccc3)[C@H](c3cn(-c4ccccc4)nc3-c3ccccc3)C2)cc1,97.5%
5,COc1cc(C(=O)/C=C/c2c(-c3cccs3)nc3sccn23)cc(OC)c1OC,11%
6,CCOC(=O)C1=C(C)N2C(=NC3=C(CCCC/C3=C\c3cc(OC)c(OC)c(OC)c3)C2c2cc(OC)c(OC)c(OC)c2)S1 (centres undefined),60.9%
7,CN1CCN(c2nc(-c3ccncc3)nc3sc4c(c23)CCCCCC4)CC1,60.6%
8,COc1ccc(-n2ncc3c4nc(OC)c(S(=O)(=O)c5ccccc5)cc4ccc32)cc1,87.9%
9,COc1ccc(C2CC(c3cc(OC)c(OC)c(OC)c3)=NN2c2ccc(S(N)(=O)=O)cc2)cc1 (centres undefined),57%
10,Cc1nn(CC(=O)O)c2c1C(=O)CC(C)(C)C2,102%
11,O=C1C(Br)=C(c2ccccc2)C(=O)C(Br)=C1c1ccccc1,92.6%
12,Cc1ccc(C)c2c1sc1nc3nc4sc5ccccc5n4c(=N)c3c(=O)n12,51.1%
13,Nc1cc(Br)c(-c2nnc(CCC(=O)c3nc4ccccc4[nH]3)o2)c(Br)c1,18.9%
14,COc1ccc(Nc2nc(NCCNc3ccnc4cc(Cl)ccc34)nc(N3CCOCC3)n2)cc1,56.2%
15,Cc1nc2cc(Nc3nc(N4CCOCC4)nc(N4CCN(C)CC4)n3)ccc2n1Cc1ccccc1,98.8%
16,COc1ccc(-c2nc3sc(C)cn3c2/C=C/C(=O)c2cc(OC)c(OC)c(OC)c2)cc1,46.7%
17,O=[N+]([O-])c1ccc(O)c2ncccc12,35.2%

row,SMILES,growth
1,CC1(C)N=C(N)N=C(N)N1c1cccc(/C=C/C=C/c2cccc([N+](=O)[O-])c2)c1,57.9%
2,O=c1nc(NO)[nH]c(=O)n1Cc1ccccc1,98.9%
3,C[C@@H](Oc1cc(-c2cnn(C3CC4(CCNCC4)C3)c2)cnc1N)c1c(F)ccc(Cl)c1Cl,-34.6% (active)
4,C=CC(=O)N1CC2(CC(n3nc(-c4ccc(Oc5ccccc5)cc4)c4c(N)ncnc43)C2)C1,26.5%
5,COc1ccc(OC)c(C2C(C#N)=C(N)Oc3cc(O)ccc32)c1 (centres undefined),99.3%
6,CC(C)(C)[Si](C)(C)OC1[C@@H](O[Si](C)(C)C(C)(C)C)[C@@H](CNC(=O)NC(=O)C(F)(F)F)O[C@H]1n1cnc2c(NC(=O)Nc3ccccc3)ncnc21 (some centres undefined),48.3%
7,Nc1nc(N)c(N=Nc2c(Br)cc(S(N)(=O)=O)cc2Br)c(N)n1,68.6%
8,O=C(NCc1cccnc1)c1ccc([N+](=O)[O-])o1,13.9%
9,Cn1c(=O)c2c(-c3ccccc3F)n(-c3ccc4c(c3)OCO4)cc2n(C)c1=O,94.5%
10,Nc1nc2c(s1)CCc1c-2c(Br)n(Cc2ccccc2)c1Br,78.4%
11,CN1CCc2c(c3ccccc3c3ccccc23)C1,26.4%
12,COc1cccc(C2C3=C(COC3=O)N(CCO)c3cc4c(cc32)CCC4)c1 (centres undefined),9.39% (active)
13,O=C(Nc1ccc(F)cc1)c1ccc(C(=O)Nc2ccc(F)cc2)cc1,95.9%
14,Cc1cc(O)cc2c1[C@H]1CC[C@]3(C)[C@@H](O)CC[C@H]3[C@@H]1C=C2,109%
15,C[C@@H](Oc1cc(-c2cnn(C3CC4(CCCNC4)C3)c2)cnc1N)c1c(Cl)ccc(F)c1Cl (some centres undefined),-14.5% (active)
16,Clc1ccc(Nc2nc(Nc3ccccc3)nc(Nc3ccc(-c4cc(-c5ccc(Cl)cc5)on4)cc3)n2)cc1,50%
17,Cc1nc(-c2ccccc2)cc2c(O)c(C(=O)N/N=C/Cc3ccccc3)[nH]c(=O)c12,98.5%
